Screening data: PubChem, several laboratories
BJeLR viability = kills HRASV12-expressing BJeLR cells; BJeLR (HRASV12) viability, CellTiter-Glo ATP luminescence, 48 h; inhibition, % (no concentration beside the values); hit rate 0.17% among 300,000; in the data active = inhibition above about 50%; inconclusive = no clear call, values can overlap the other calls
Anthrax LF prot = inhibitors of Bacillus anthracis lethal factor protease | multiplex microsphere protease cleavage assay, LF | inhibition, % at 10 µM | hit rate 0.12% among 360,000 | AID 588501; also: plate controls were buffer without enzyme for full effect and enzyme alone for no effect
Target sequence (P15917 whole entry, looked up): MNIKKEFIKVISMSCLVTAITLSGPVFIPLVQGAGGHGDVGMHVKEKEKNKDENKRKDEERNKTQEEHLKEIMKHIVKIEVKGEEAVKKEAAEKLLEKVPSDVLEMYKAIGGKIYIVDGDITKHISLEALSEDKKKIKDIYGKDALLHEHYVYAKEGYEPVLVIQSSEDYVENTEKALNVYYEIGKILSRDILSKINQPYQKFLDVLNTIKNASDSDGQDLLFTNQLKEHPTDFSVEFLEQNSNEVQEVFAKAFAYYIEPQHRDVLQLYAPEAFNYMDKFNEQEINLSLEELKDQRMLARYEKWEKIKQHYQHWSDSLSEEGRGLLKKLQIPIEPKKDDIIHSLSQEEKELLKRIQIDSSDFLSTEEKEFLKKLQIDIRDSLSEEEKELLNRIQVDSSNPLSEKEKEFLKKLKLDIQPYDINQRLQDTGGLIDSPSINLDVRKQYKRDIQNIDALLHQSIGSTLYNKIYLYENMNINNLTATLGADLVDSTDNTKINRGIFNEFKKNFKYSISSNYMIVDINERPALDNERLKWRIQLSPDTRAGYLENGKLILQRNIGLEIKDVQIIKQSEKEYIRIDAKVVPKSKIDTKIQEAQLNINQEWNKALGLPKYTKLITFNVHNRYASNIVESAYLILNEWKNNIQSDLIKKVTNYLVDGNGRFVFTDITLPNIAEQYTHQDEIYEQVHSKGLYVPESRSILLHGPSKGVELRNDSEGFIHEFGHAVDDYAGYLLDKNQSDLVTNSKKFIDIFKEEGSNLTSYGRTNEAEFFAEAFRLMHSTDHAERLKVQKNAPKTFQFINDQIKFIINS
BoNT A protease = inhibitors of Botulinum neurotoxin A light chain protease; hit rate 0.17% among 360,000; inhibition, % at 10 µM; multiplex microsphere protease substrate cleavage, flow cytometry; also: plate controls were buffer without enzyme for full effect and enzyme alone for no effect
BoNT F protease = BoNT F light chain protease inhibition; hit rate 0.22% among 360,000; Multiplex microsphere protease cleavage assay, flow cytometry; inhibition, % at 10 µM; in the data active = inhibition above about 35%, passing the limit was not always enough; inconclusive = no clear call, values can overlap the other calls; also: plate controls were buffer without enzyme for full effect and enzyme alone for no effect
Autofluor counter = flagged as autofluorescent in microsphere protease counterscreen. compound autofluorescence counterscreen, microsphere flow cytometry; stronger effect = higher value. fluorescence intensity (concentration not given with the values). hit rate 3.1% among 360,000. AID 624483; in the data active = fluorescence intensity above about 16000; inconclusive = no clear call, values can overlap the other calls
* = called active by the depositor; u = inconclusive; x = no result shown. Sampled rows, rich in hits. Any-hit rate of the full collection: about 3.5%. Rule as the data show it, unless noted: active = inhibition above about 30%; inconclusive = no clear call, values can overlap the other calls; inactive = below that.

SMILES | BJeLR viability | Anthrax LF prot | BoNT A protease | BoNT F protease | Autofluor counter
O=C1CSC(=Nc2cc(Cl)ccc2Cl)N1 | -3 | 2 | 4 | 2 | 22505*
CCCN(CCC)CCNS(=O)(=O)c1ccc2c(c1)oc(=O)n2C | 6 | -2 | u | -1 | 22046*
Cc1ccc2nc(N3CCN(C)CC3)c(C#N)cc2c1 | 3 | -2 | 0 | 2 | 9382
CC(C)NC(=O)COC(=O)c1ccc(NS(=O)(=O)c2ccc3c(c2)OCCO3)cc1 | -5 | -1 | 0 | 3 | 4556
O=C(CCS(=O)(=O)c1cccs1)Nc1ccc(C(=O)NCc2cccs2)cc1 | 20 | 1 | 1 | 0 | 22948*
COc1ccccc1-c1cc(C(=O)Nc2c(C)n(C)n(-c3ccccc3)c2=O)no1 | -9 | -3 | u | 0 | 16484*
O=C(COC(=O)c1cc(S(=O)(=O)N2CCOCC2)ccc1F)Nc1ccccc1C(F)(F)F | x | -11 | 0 | -8 | 3684
COc1cc(C(=O)O)ccc1OCc1c(C)noc1C | 5 | 0 | -1 | -2 | 21283*
CCOc1ccccc1N(CC)C(=O)c1cc2c(s1)-c1ccccc1S(=O)(=O)C2 | x | -5 | 1 | -2 | 5676
Cc1cccc(NC(=O)C(=O)NCC2CCCN2S(=O)(=O)c2cccs2)c1 (stereo not drawn) | x | -4 | 0 | 0 | 5812
O=C(NCN1CCN(c2ccccc2F)CC1)c1ccccc1 | -3 | 0 | -1 | -2 | 23676*
CCOc1ccccc1NC(=O)c1ccc(S(=O)(=O)N(C)c2ccccc2)cc1 | x | -13 | 0 | -8 | 3483
COc1ccc(CC(=O)NCc2ccccc2)cc1S(=O)(=O)N1CCOCC1 | -5 | 4 | 0 | -3 | 8566
O=C1C(=O)N(CCCn2ccnc2)C(c2cccnc2)/C1=C(/O)c1ccc(F)cc1 (stereo not drawn) | 1 | 2 | 0 | -1 | 23173*
Fc1ccc(-c2ccnc3nc(N4CCOCC4)nn23)cc1 | 5 | -1 | -1 | -3 | 23704*
COc1ccc(OC)c(C(=O)CC2OC(=O)c3ccccc32)c1 (stereo not drawn) | -2 | 2 | 1 | 13 | 4190
CC(C)C(=O)N1CCC1(C)C(=O)Nc1ccc2[nH]ccc2c1 (stereo not drawn) | x | 2 | 0 | -5 | 3863
COc1cccc(C(=O)c2ccncc2C(=O)O)c1OC | x | -6 | -1 | -5 | 4210
O=C(COC(=O)CCc1nc2ccccc2c(=O)[nH]1)Nc1ccccc1 | x | -4 | 0 | -6 | 3965
COc1ccc2c(=O)c3c(=O)n(Cc4ccccc4)c(C(C)C)nc3oc2c1 | x | u | -5 | -20 | 3502
CC(NC(=O)c1ccc(OC2CCN(S(=O)(=O)N(C)C)CC2)cc1)C1CC1 (stereo not drawn) | 13 | 0 | 0 | 0 | 4193
CCNC(=O)C1(C)CCCN(Cc2cc3ccccc3o2)C1 (stereo not drawn) | x | -10 | 0 | 5 | 3562
O=C(NCC1CCCO1)c1ccc(Cl)c(S(=O)(=O)N2CCOCC2)c1 (stereo not drawn) | -6 | -6 | 2 | -12 | 3565
CCCc1cc(=O)[nH]c(SCc2nc3ccccc3s2)n1 | -3 | 0 | 1 | 2 | 19993*
CCOc1ccc(N(CC(=O)N2CCCCCC2)S(C)(=O)=O)cc1 | 7 | 1 | 3 | -6 | 3745
SMILES | BJeLR viability | Anthrax LF prot | BoNT A protease | BoNT F protease | Autofluor counter
CCc1ccc2[nH]c(=O)c(CN(CCN3CCCC3)C(=O)NC3CCCCC3)cc2c1 | -3 | 1 | 0 | 1 | 8319
Clc1ccc(Cc2ccc(Cl)nn2)c(Cl)c1 | -8 | 1 | 0 | -3 | 23303*
C=CCN(CC=C)Cc1c(C)[nH]c2c(C)c(C)ccc2c1=O | 6 | 6 | 3 | 30 | 4535
O=[N+]([O-])c1cc(/C=N/O)ccc1SCc1ccccc1 | -4 | -6 | u | -5 | 22700*
O=[N+]([O-])c1ccc(N2CCN(S(=O)(=O)c3ccc(Cl)cc3)CC2)cc1NCC1CCCO1 (stereo not drawn) | -7 | -5 | -2 | -5 | 16643*
O=C(CN1CCCc2ccccc21)NC(=O)NCc1ccco1 | -1 | -4 | -1 | -3 | 17200*
COC(=O)CN1C(=O)C2(OCCCO2)c2cc(Br)ccc21 | 0 | 0 | 0 | 4 | 23376*
Cc1ccc(N(C(=O)Cn2nnc(-c3ccc(F)cc3)n2)C(CC(C)C)C(=O)NCC2CCCO2)cc1 (stereo not drawn) | -12 | 0 | -1 | -4 | 23138*
NC(N)=NN=C1c2ccccc2-c2ccccc21 | 3 | 49* | 2 | 82* | 8153
O=C1CN(C(=O)CSc2nncn2-c2ccccc2)c2ccccc2N1 | 7 | -1 | -2 | -4 | 21221*
O=C(Nc1ccc(Cl)c(Cl)c1)c1csc(-c2ccccc2)n1 | -8 | -3 | 0 | -3 | 16273*
COc1cccc(OC)c1C(=O)Nc1ccc2c(c1)OCCO2 | -7 | -1 | -4 | -5 | 25227*
CCC(Sc1nc2cc3c(cc2c(=O)n1Cc1ccco1)OCO3)C(=O)NCCOC (stereo not drawn) | 8 | -8 | 0 | -11 | 5792
CC(SC1CCCC1)C(=O)Nc1ccnn1C(C)C (stereo not drawn) | -7 | -8 | u | -1 | 20011*
COc1cccc(C(=O)N2CCN(S(C)(=O)=O)CC2)c1 | -7 | -5 | -1 | 0 | 23027*
COC(=O)c1cc2n(n1)CCN(Cc1ccc(F)cc1)C2=O | 0 | -1 | 0 | -4 | 2800
CC(C)OP(=O)(c1ccc(N(C)C)cc1)C(O)c1ccncc1 (stereo not drawn) | 8 | 1 | -2 | -4 | 24190*
CC1(C(=O)NS(=O)(=O)C2CC2)CCCN(C(=O)c2cccs2)C1 (stereo not drawn) | x | 1 | 0 | 3 | 3728
Oc1ccccc1C(=S)N1CCCCCC1 | 5 | -8 | 2 | 1 | 19817*
CCOc1cc(NC(=O)C2CCCO2)c(OCC)cc1NC(C)=O (stereo not drawn) | -1 | -3 | -3 | -8 | 17626*
O=C(Nc1ccc(Br)cc1)c1cccnc1N1CCCCC1 | 1 | -8 | 8 | 5 | 21086*
CCc1ccc(C(=O)NCc2cccs2)s1 | -2 | -2 | 1 | -2 | 11231
O=C(NNc1c(Cl)cc(Cl)cc1Cl)C1CCC1 | 6 | 0 | 0 | -5 | 2257
COc1ccc(N=Nc2n(C)c3ccccc3[n+]2C)cc1 | 52* | x | x | x | x
COc1ccc(C2=Nn3c(nnc3-c3ccco3)SC2)cc1 | -1 | -5 | -3 | -9 | 17209*
SMILES | BJeLR viability | Anthrax LF prot | BoNT A protease | BoNT F protease | Autofluor counter
COc1ccc(-n2c(Cn3nc(C(F)(F)F)cc3C)n[nH]c2=S)cc1 | -17 | 1 | 0 | 5 | 2060
O=C(c1[nH]c(C(F)(F)F)nc1-c1ccccc1)N1CCC(Cc2ccccc2)CC1 | x | -11 | -2 | -14 | 6001
Cc1cc(C)nc(NS(=O)(=O)c2ccccc2)n1 | -6 | 2 | 1 | -6 | 7067
COC(=O)c1ccc2nc(-c3ccccc3)c(Cc3ccsc3)n2c1 | x | 0 | 1 | -10 | 7357
O=C(c1ccco1)N1CCN(C(=O)c2sccc2-c2ccccc2)CC1 | 2 | -2 | -1 | -2 | 20729*
Cc1sc2nc(SCC(=O)c3cccs3)n(Cc3ccco3)c(=O)c2c1C | -9 | 0 | 0 | -1 | 22489*
O=C(NN1C(=O)/C(=C/c2cccs2)SC1=S)c1ccccc1 | 3 | 22 | 10 | 41* | 8439
